In PubChem BioAssay AID1159580 (chemical genetic matrix, 2015):
The whole screen tested about 5,500 compounds, of which about 2,000 (36%) were called active. Roughly 18% stayed inconclusive and do not appear here. Rule as the data show it: active = normalized growth mostly below about 0.91 (no sharp cut-off); inconclusive = no clear call, values can overlap the other calls; inactive = mostly above about 0.92. The list shows a part of the results.

Assay: chemical genetic growth profiling, strain panel (AID 1159580);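 also: tested at 20 µM; growth read once vehicle control cultures reached saturation at 30 °C; 1 = growth at the plate median or of vehicle wells; lower values mean less growth of the strain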
Details: S. cerevisiae deletion strains, growth OD

Measured: normalized growth

N[C@H](CO)Cc1ccccc1
inactive: locus YAL021C, strain ccr4, stronger effect = lower value 1.01 | locus YAL026C, strain drs2, stronger effect = lower value 1.02 | locus YAL030W, strain snc1, stronger effect = lower value 1.03 | locus YBL061C, strain skt5, stronger effect = lower value 1.03 | locus YBR009C, strain hhf1, stronger effect = lower value 1.03 | locus YBR023C, strain chs3, stronger effect = lower value 1.02 | locus YBR171W, strain sec66, stronger effect = lower value 1.02 | locus YBR231C, strain swc5, stronger effect = lower value 1.02 | locus YBR279W, strain paf1, stronger effect = lower value 1.01 | locus YCL011C, strain gbp2, stronger effect = lower value 1.01 | locus YCL016C, strain dcc1, stronger effect = lower value 0.998 | locus YCL061C, strain MRC1, stronger effect = lower value 1.02 | locus YCL069W, strain vba3, stronger effect = lower value 1.02 | locus YCR088W, strain abp1, stronger effect = lower value 1.01 | locus YDL005C, strain med2, stronger effect = lower value 1.01 | locus YDL040C, strain nat1, stronger effect = lower value 1.02 | locus YDR001C, strain nth1, stronger effect = lower value 1.02 | locus YDR069C, strain doa4, stronger effect = lower value 1.04 | locus YDR137W, strain rgp1, stronger effect = lower value 1.01 | locus YDR159W, strain sac3, stronger effect = lower value 1.06 | locus YDR195W, strain ref2 1.02 | locus YDR297W, strain sur2, stronger effect = lower value 1.05 | locus YDR334W, strain swr1, stronger effect = lower value 1.02 | locus YDR335W, strain msn5, stronger effect = lower value 1.01 | locus YDR392W, strain spt3, stronger effect = lower value 0.927 | locus YEL003W, strain gim4, stronger effect = lower value 1.03 | locus YEL037C, strain rad23, stronger effect = lower value 1.01 | locus YEL061C, strain CIN8 (second series), stronger effect = lower value 1.02 | locus YER015W, strain faa2, stronger effect = lower value 1.03 | locus YER016W, strain bim1, stronger effect = lower value 1.03 | locus YER111C, strain swi4, stronger effect = lower value 1.02 | locus YER155C, strain BEM2 (second series), stronger effect = lower value 1.02 | locus YFR010W, strain ubp6, stronger effect = lower value 1.04 | locus YGL167C, strain pmr1, stronger effect = lower value 1.02 | locus YGL173C, strain kem1, stronger effect = lower value 1.03 | locus YGL227W, strain vid30, stronger effect = lower value 1.03 | locus YGL240W, strain doc1, stronger effect = lower value 1.02 | locus YGL253W, strain hxk2, stronger effect = lower value 1.03 | locus YHR013C, strain ard1, stronger effect = lower value 1.03 | locus YHR027C, strain rpn1, stronger effect = lower value 1.02 | locus YHR030C, strain SLT2, stronger effect = lower value 1.07 | locus YHR079C, strain IRE1, stronger effect = lower value 1.05 | locus YHR142W, strain chs7, stronger effect = lower value 1.03 | locus YJL092W, strain hpr5, stronger effect = lower value 1.02 | locus YJL095W, strain BCK1 (second series), stronger effect = lower value 1.02 | locus YJL095W, strain BCK1, stronger effect = lower value 1.06 | locus YJL115W, strain asf1, stronger effect = lower value 1.01 | locus YJL129C, strain trk1, stronger effect = lower value 1.03 | locus YJL154C, strain vps35, stronger effect = lower value 1.02 | locus YJL164C, strain tpk1, stronger effect = lower value 0.994 | locus YJL166W, strain qcr8, stronger effect = lower value 1.02 | locus YJL187C, strain SWE1, stronger effect = lower value 1.01 | locus YJR066W, strain TOR1, stronger effect = lower value 0.974 | locus YKL160W, strain elf1, stronger effect = lower value 0.996 | locus YKR026C, strain gcn3, stronger effect = lower value 1.02 | locus YKR091W, strain srl3, stronger effect = lower value 1.01 | locus YLL001W, strain dnm1, stronger effect = lower value 1.01 | locus YLL026W, stronger effect = lower value 1.02 | locus YLL041C, strain sdh2, stronger effect = lower value 1.01 | locus YLR027C, strain aat2, stronger effect = lower value 1.01 | locus YLR113W, strain HOG1, stronger effect = lower value 1.05 | locus YLR221C, strain rsa3, stronger effect = lower value 1.03 | locus YLR258W, strain gsy2, stronger effect = lower value 1.05 | locus YLR262C, strain YPT6 (second series), stronger effect = lower value 1.02 | locus YLR320W, strain mms22, stronger effect = lower value 1.03 | locus YLR342W, strain FKS1, stronger effect = lower value 1.03 | locus YLR357W, strain rsc2, stronger effect = lower value 1.05 | locus YLR370C, strain arc18, stronger effect = lower value 1.04 | locus YLR384C, strain iki3, stronger effect = lower value 1 | locus YML120C, strain ndi1, stronger effect = lower value 1.01 | locus YMR058W, strain fet3, stronger effect = lower value 1.02 | locus YMR125W, strain sto1, stronger effect = lower value 1.01 | locus YMR129W, stronger effect = lower value 1.01 | locus YMR205C, strain PFK2, stronger effect = lower value 1.02 | locus YMR231W, strain pep5, stronger effect = lower value 1.02 | locus YNL071W, strain lat1, stronger effect = lower value 1.02 | locus YNL183C, strain NPR1, stronger effect = lower value 0.974 | locus YNL209W, strain ssb2, stronger effect = lower value 1.01 | locus YNL248C, strain rpa49, stronger effect = lower value 1.06 | locus YNL322C, strain KRE1 (second series), stronger effect = lower value 1.02 | locus YNR049C, strain mso1, stronger effect = lower value 1.02 | locus YOR001W, strain rrp6, stronger effect = lower value 1.03 | locus YOR070C, strain gyp1, stronger effect = lower value 1.01 | locus YOR080W, strain dia2, stronger effect = lower value 1.02 | locus YOR083W, strain WHI5, stronger effect = lower value 1 | locus YOR106W, strain vam3, stronger effect = lower value 1 | locus YOR231W, strain MKK1, stronger effect = lower value 1.07 | locus YOR265W, strain rbl2, stronger effect = lower value 1.01 | locus YOR270C, strain vph1, stronger effect = lower value 1.06 | locus YOR290C, strain snf2, stronger effect = lower value 0.978 | locus YPL051W, strain arl3, stronger effect = lower value 1.03 | locus YPL078C, strain atp4, stronger effect = lower value 0.99 | locus YPL106C, strain sse1, stronger effect = lower value 1 | locus YPL240C, strain hsp82, stronger effect = lower value 1.02 | locus YPL256C, strain CLN2, stronger effect = lower value 1.04
